# LmPK activator: LmPK (Leishmania mexicana) enzyme activation | 290,000 tested, under 10 active | activity change, negative = inhibition, % at 57.5 µM | AID 1722 | Q27686 | purified LmPK, Kinase-Glo ATP luminescence, 1 h; calls by dose curve
#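 Purified L. mexicana pyruvate kinase (0.1 nM) with 0.5 mM PEP and 0.1 mM ADP in pH 7.2 imidazole buffer, 1 h at RT. ATP formed measured by Kinase-Glo luminescence; normalized to uninhibited and no-enzyme wells.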
# * = called active by the depositor. Not all results are given here.
SMILES,LmPK activator
N#CC(C#N)=c1ccc2c(c1)NC1(CCCCC1)N=2,-63
COC(=O)c1cnc(SCC(=O)c2ccccc2)n1C,-40
CC12CCC(=O)N1C(C(=O)Nc1nnc(SCc3ccccc3F)s1)CS2 (centres undefined),-37
COc1c(Cl)cccc1-c1cn2ccc(C)cc2n1,-51
Oc1ccc(N2CCN(Cc3nc4ccccc4[nH]3)CC2)cc1,-38
